CYP2C9 act = human CYP2C9 activators, primary screen, biochemical, luminescence. Cytochrome P450 2C9 (Homo sapiens), P11712. recombinant CYP2C9, luciferin-H conversion; active compounds read high; factor 1 = untreated enzyme, 0 = blocked. activation factor at 5 µM. 1.4% of 96,000 active;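 active = activation factor of 2 or more for CYP2C9 at a 5 µM dose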
Target sequence (P11712 whole entry, looked up): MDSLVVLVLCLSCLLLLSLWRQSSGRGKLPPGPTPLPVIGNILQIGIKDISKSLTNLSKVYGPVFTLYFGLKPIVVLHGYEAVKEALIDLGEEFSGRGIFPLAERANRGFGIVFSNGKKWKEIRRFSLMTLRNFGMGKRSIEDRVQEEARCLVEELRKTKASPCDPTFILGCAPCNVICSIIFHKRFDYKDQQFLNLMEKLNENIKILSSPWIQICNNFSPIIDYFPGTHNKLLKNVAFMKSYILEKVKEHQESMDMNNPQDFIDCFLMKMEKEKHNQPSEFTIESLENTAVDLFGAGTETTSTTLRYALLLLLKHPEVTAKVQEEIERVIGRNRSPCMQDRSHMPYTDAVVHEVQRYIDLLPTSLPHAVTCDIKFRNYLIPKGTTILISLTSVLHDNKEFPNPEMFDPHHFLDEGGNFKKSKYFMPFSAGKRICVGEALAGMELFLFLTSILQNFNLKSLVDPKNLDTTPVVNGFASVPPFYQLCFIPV
sEH activator = soluble epoxide hydrolase activators, primary screen, biochemical, human sEH; Bifunctional epoxide hydrolase 2 (Homo sapiens), P34913; purified human sEH enzymatic activity, activator screen; activation, % at 2 µM; 0.04% of 91,000 active; AID 717, 2007; in the data active = activation above about 37%
CYP2C19 activ = human CYP2C19 activators, primary screen, biochemical, luminescence. recombinant CYP2C19, luciferin-H EGE luminescence; active compounds read high; 0 = fully inhibited enzyme, 1 = untreated enzyme. activation factor at 5 µM. 96,000 tested, under 10 active. AID 1025, 2008;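 active = activation factor of at least 2 at 5 µM in the primary screen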
sEH inh = soluble epoxide hydrolase inhibitors, primary screen, biochemical, human sEH | recombinant human sEH enzymatic activity assay | 0.34% of 91,000 active | inhibition, % at 2 µM; in the data active = inhibition above about 80%
CYP2C9 inh = blockers of cytochrome P450 2C9 activity – biochemical, luminescence, ADME assay, primary screen; inhibition, % at 5 µM; AID 777, 2007; P11712; 20% of 96,000 active; CYP2C9 Supersomes, luciferin-H conversion;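 active = blocking of liver enzyme CYP2C9 beyond about 50% at 5 µM, limit read from the data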
CYP2C19 inh = blockers of cytochrome P450 2C19 activity – biochemical, luminescence, ADME assay, primary screen; CYP2C19 Supersomes, luciferin-H EGE luminescence, 30 min; inhibition, % at 5 µM; 21% of 96,000 active;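 active = CYP2C19 inhibition above a set limit at 5 µM in the primary screen, cut at about 50% in these data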
Each line names hits and unclear results; the compound was inactive in the other large screens. An excerpt weighted towards active compounds, which were near 27% of everything screened.

CSc1cccc(NC(=O)CN(Cc2ccc(Cl)cc2)S(C)(=O)=O)c1	CYP2C9 inh 91.8, CYP2C19 inh 92.0
O=C1CC(c2ccc3c(c2)OCO3)c2cc3c(cc2N1)OCCO3 (stereo unspecified)	CYP2C9 inh 91.4, CYP2C19 inh 78.1
Cc1nc(=O)c(-c2ccccc2)c(C)n1-c1ccccc1O	none (no result: sEH activator, sEH inh)
Cn1c(/N=C/c2cccs2)nc2ccccc21	none
COc1cc(C(=O)Sc2ccc(C)cc2)cc(OC)c1OC	none
COc1ccc(S(=O)(=O)NC(C)C(=O)O)cc1 (stereo unspecified)	none
CSc1cccc(NC(=O)C2CCCN2S(=O)(=O)c2ccc(Br)s2)c1 (stereo unspecified)	CYP2C9 inh 74, CYP2C19 inh 98
O=C(NCc1cccnc1)c1noc2c1CCCCC2	CYP2C19 inh 90.4 (no result: sEH activator, sEH inh)
CCS(=O)(=O)Nc1cc(-c2nc3cccnc3s2)ccc1C	none
CN(C)S(=O)(=O)N(CC(=O)N(Cc1ccccc1)Cc1ccccc1)c1ccccc1	CYP2C9 inh 85, CYP2C19 inh 81
O=C(c1coc2ccc(O)c(CN3CCOCC3)c12)C1CC1	none
Cc1ccc(-c2cc(C(=O)NC3=NCCS3)c3cc(Br)ccc3n2)o1	CYP2C19 inh 52
CCN1CCc2nc(SCC(=O)Nc3ccc(OC)cc3)c(C#N)cc2C1	CYP2C9 inh 72.9 (no result: sEH activator, sEH inh)
CCOC(=O)CCSc1nc(C(C)(C)C)cc(C(F)(F)F)c1C#N	none (no result: CYP2C9 act, CYP2C19 activ, CYP2C9 inh, CYP2C19 inh)
C(=N\n1cnnc1)/c1ccccc1OCCOc1ccccc1	CYP2C19 inh 78 (no result: sEH activator, sEH inh)
CCC(CC)C(=O)Nc1cccc(C(=O)NCCc2ccc(S(N)(=O)=O)cc2)c1	CYP2C9 inh 90.2, CYP2C19 inh 78.2
CCOC(=O)c1sc(N)nc1C(C)(C)C	CYP2C19 inh 58
c1cn2c(NC3CCCC3)c(-c3ccc(N4CCOCC4)cc3)nc2cn1	CYP2C9 inh 98, CYP2C19 inh 95
CC(C)(C)c1cc(NC(=O)COc2ccc(Br)cc2)n(-c2ccccc2)n1	none
CCN(CC)S(=O)(=O)c1ccc(OC)c(NS(=O)(=O)c2ccc(F)cc2)c1	none
COc1ccc(N2CSC3=C(C#N)C(c4cccc(OC)c4OC)CC(=O)N3C2)cc1 (stereo unspecified)	none
CCC(=O)Nc1ccccc1C(=O)OCC(=O)Nc1ccc(S(N)(=O)=O)cc1	none
CC(C)NC(=O)c1ccccc1NC(=O)CCS(=O)(=O)Cc1ccccc1	CYP2C9 inh 76
Cc1ccc(S(=O)(=O)N/N=C\c2ccc3c(c2)OCO3)cc1	CYP2C9 inh 75, CYP2C19 inh 59
O=C(Nc1nnc(-c2ccccc2F)s1)C1CCCO1 (stereo unspecified)	none (no result: CYP2C9 act, CYP2C19 activ, CYP2C9 inh, CYP2C19 inh)
C/C(=N\NC(=O)Cc1cccn1C)c1cccc2ccccc12	sEH inh 82
CCOC(=O)N1CCN(C(=O)c2cccc(NC(=O)c3ccco3)c2)CC1	none
CCOC(=O)N1CCOCCOCCN(C(=O)OCC)CCOCC1	none
C=CCSc1nnc(-c2c[nH]c3ccccc23)n1CC	CYP2C19 inh 79 (no result: sEH activator, sEH inh)
COC(=O)COc1ccc(S(=O)(=O)N2CCc3ccccc3C2)cc1C	CYP2C9 act 2.1, CYP2C19 inh 79.3
CCOC(=O)c1cnc(-n2nc(C)cc2C)nc1NCCc1ccccc1	CYP2C9 inh 92, CYP2C19 inh 83
CN1CCc2nc(SCc3ccc(C(C)(C)C)cc3)c(C#N)cc2C1	none
CS(=O)(=O)c1ccc(Cl)c(NC(=O)C2CC(=O)N(Cc3ccccc3)C2)c1 (stereo unspecified)	CYP2C9 inh 68.5
Cc1c(CN2CCCCC2)c(O)n(CCCO)c(=O)c1C#N	none
COc1ccc(-c2noc(COc3ccc(C)c(C)c3)n2)cc1OC	CYP2C19 inh 73
COc1ccc(-c2noc(CSc3nnc(-c4ccccc4)n3C)n2)cc1	CYP2C9 inh 66, CYP2C19 inh 84
CCC(C)NC(=O)c1ccc(CS(=O)(=O)c2ccc(OC)cc2)o1 (stereo unspecified)	none
CCN1C(=O)CSc2ccc(C(=O)NCc3ccc(OC)cc3)cc21	CYP2C9 inh 86, CYP2C19 inh 80
C(=N\n1cnnc1)/c1cccn1-c1ccccc1	none
O=C1OC(C(=O)O)Cc2ccccc21 (stereo unspecified)	none (no result: CYP2C9 act, CYP2C19 activ, CYP2C9 inh, CYP2C19 inh)
Cc1cc(C)n(C(=O)CNC(=O)COc2ccccc2)n1	CYP2C9 act 2 (no result: sEH activator, sEH inh)
CCOC(=O)c1c(-c2ccccc2)nnn1-c1nc(OCC)nc(N2CCCCC2)n1	CYP2C9 inh 59.9, CYP2C19 inh 88.2 (no result: sEH activator, sEH inh)
NC(=O)NC1CCCc2c1[nH]c1ccc(Cl)cc21 (stereo unspecified)	CYP2C9 inh 94, CYP2C19 inh 52 (no result: sEH activator, sEH inh)
S=c1[nH]nc(C2CCCCC2)n1/N=C/c1ccc(Br)s1	none
OCn1ncn(-c2ccccc2)c1=S	none
COC(=O)C1CCN(C(=O)N2CCOCC2)CC1	none
CNC(=O)CCn1nc(-c2ccccc2)c2ccccc2c1=O	none
Cc1ccnc(NC2c3ccccc3C(=O)N2Cc2ccccc2Cl)c1 (stereo unspecified)	none (no result: sEH activator, sEH inh)
O=C(OCCN1C(=O)c2ccccc2C1=O)c1cc(S(=O)(=O)N2CCOCC2)ccc1Cl	CYP2C9 inh 86, CYP2C19 inh 78
COCCNC(=O)CSc1nc(-c2ccccc2)c(-c2ccccc2)o1	CYP2C9 inh 70.7, CYP2C19 inh 81.6
N#CC1=C(Nc2ccccc2)SC=C(c2ccc(F)cc2)N=C1N1CCOCC1	none
CCCc1[nH]c(=O)c(C#N)c2c1CCCC2	none
CCN(c1ccccc1)S(=O)(=O)c1cc(C(=O)O)ccc1C	none
Cn1c(Oc2ccc(Cl)cc2)c(C=O)c2ccccc21	CYP2C19 inh 57.7
O=C(O)CC1(c2ccccc2)C(=O)c2ccccc2C1=O	none (no result: sEH activator, sEH inh)
CCOC(=O)N1CCC(NC(=O)CSCc2cnn(-c3ccccc3)c2-n2cccc2)CC1	CYP2C9 inh 51.4, CYP2C19 inh 57.2
CSc1nnc(-c2ccc(S(=O)(=O)N3CCOCC3)cc2)n1CC1CCCO1 (stereo unspecified)	none
Cc1ccc(C2C(C=Nc3c(C)n(C)n(-c4ccccc4)c3=O)=C(c3ccccc3)Oc3ccccc32)cc1 (stereo unspecified)	none
NS(=O)(=O)c1ccc(CCNC(=O)Nc2ccc(Cl)c(Cl)c2)cc1	none
O=C(CN1CCN(c2ccccc2)CC1)Nc1ccc(Oc2ccccc2)cc1	none
COC(=O)C(C(=O)OC)C(C[N+](=O)[O-])c1ccc(OC)cc1 (stereo unspecified)	none

Assay outcomes deposited in PubChem by several laboratories.
